Values joined by “and” are separate entries in the source; they are usually repeats but may differ in a detail not shown here. Identical values can stand only once. Screen size: about 5,500 compounds; about 2,000 (36%) were called active. About 18% were inconclusive and are not listed. Cut-off read from the data, not from the text of the source: active = normalized growth mostly below about 0.91 (no sharp cut-off); inconclusive = no clear call, values can overlap the other calls; inactive = mostly above about 0.92. Some of the results follow.
Assay: chemical genetic growth profiling, strain panel (AID 1159580);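 note: tested at 20 µM; growth read once vehicle control cultures reached saturation at 30 °C; 1 = growth at the plate median or of vehicle wells; lower values mean less growth of the strain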
Conditions: S. cerevisiae deletion strains, growth OD

Measured: normalized growth

CCn1cc(C(=O)O)c(=O)c2cnc(N3CCNCC3)nc21
inactive: locus YAL021C, strain ccr4, hits give low values 1.02 | locus YAL026C, strain drs2, hits give low values 1.03 | locus YAL030W, strain snc1, hits give low values 1.03 | locus YBL061C, strain skt5, hits give low values 1.04 | locus YBR009C, strain hhf1, hits give low values 1.02 | locus YBR021W, strain FUR4, hits give low values 0.997 | locus YBR023C, strain chs3, hits give low values 1.03 | locus YBR171W, strain sec66, hits give low values 1.04 | locus YBR229C, strain ROT2, hits give low values 0.98 | locus YBR231C, strain swc5, hits give low values 0.998 | locus YBR279W, strain paf1, hits give low values 1.01 | locus YCL011C, strain gbp2, hits give low values 1.04 | locus YCL016C, strain dcc1, hits give low values 1.01 | locus YCL029C, strain bik1, hits give low values 0.987 | locus YCL069W, strain vba3, hits give low values 1.02 | locus YCR088W, strain abp1, hits give low values 1.02 | locus YDL005C, strain med2, hits give low values 1 | locus YDL035C, strain GPR1, hits give low values 1.01 | locus YDL040C, strain nat1, hits give low values 1 | locus YDL074C, strain BRE1, hits give low values 1.06 | locus YDL101C, strain DUN1, hits give low values 0.994 | locus YDL134C, strain PPH21, hits give low values 0.986 | locus YDL185W, strain tfp1, hits give low values 0.985 | locus YDL192W, strain arf1, hits give low values 0.985 | locus YDR001C, strain nth1, hits give low values 1.01 | locus YDR069C, strain doa4, hits give low values 1.02 | locus YDR101C, strain arx1, hits give low values 1.01 | locus YDR137W, strain rgp1, hits give low values 1 | locus YDR159W, strain sac3, hits give low values 0.945 | locus YDR162C, strain NBP2, hits give low values 0.992 | locus YDR195W, strain ref2 0.975 | locus YDR297W, strain sur2, hits give low values 1 | locus YDR318W, strain mcm21, hits give low values 1.01 | locus YDR334W, strain swr1, hits give low values 1.02 | locus YDR335W, strain msn5, hits give low values 1.01 | locus YDR388W, hits give low values 0.993 | locus YDR392W, strain spt3, hits give low values 0.959 | locus YDR502C, strain sam2, hits give low values 1 | locus YEL003W, strain gim4, hits give low values 1.02 | locus YEL037C, strain rad23, hits give low values 1.01 | locus YEL061C, strain CIN8 (second series), hits give low values 1 | locus YEL061C, strain CIN8, hits give low values 0.995 | locus YER015W, strain faa2, hits give low values 1.02 | locus YER016W, strain bim1, hits give low values 1.02 | locus YER110C, hits give low values 0.987 | locus YER111C, strain swi4, hits give low values 1.02 | locus YER155C, strain BEM2 (second series), hits give low values 0.981 | locus YER155C, strain BEM2, hits give low values 0.983 | locus YER167W, strain BCK2, hits give low values 0.987 | locus YFR010W, strain ubp6, hits give low values 1 | locus YGL078C, strain dbp3, hits give low values 1 | locus YGL086W, strain mad1, hits give low values 1.01 | locus YGL167C, strain pmr1, hits give low values 1.01 | locus YGL173C, strain kem1, hits give low values 1 | locus YGL227W, strain vid30, hits give low values 1.01 | locus YGL240W, strain doc1, hits give low values 0.988 | locus YGL248W, strain PDE1, hits give low values 1 | locus YGL253W, strain hxk2, hits give low values 1.04 | locus YGR078C, strain PAC10, hits give low values 1.05 | locus YGR135W, strain pre9, hits give low values 0.963 | locus YGR252W, strain gcn5, hits give low values 1 | locus YHR013C, strain ard1, hits give low values 1.04 | locus YHR027C, strain rpn1, hits give low values 1.01 | locus YHR030C, strain SLT2, hits give low values 0.983 and 1.06 | locus YHR079C, strain IRE1 (second series), hits give low values 0.992 | locus YHR079C, strain IRE1, hits give low values 1.03 | locus YHR094C, strain hxt1, hits give low values 0.984 | locus YHR129C, strain ARP1, hits give low values 0.986 | locus YHR142W, strain chs7, hits give low values 1.04 | locus YHR200W, strain rpn10, hits give low values 0.988 | locus YIL066C, strain RNR3, hits give low values 1.01 | locus YIL073C, strain SPO22, hits give low values 0.961 | locus YIL125W, strain kgd1, hits give low values 0.993 | locus YIR030C, strain dcg1, hits give low values 0.986 | locus YJL092W, strain hpr5, hits give low values 1.02 | locus YJL095W, strain BCK1 (second series), hits give low values 1 | locus YJL095W, strain BCK1, hits give low values 1.03 and 1.04 | locus YJL115W, strain asf1, hits give low values 1 | locus YJL129C, strain trk1, hits give low values 1.04 | locus YJL134W, strain LCB3, hits give low values 0.983 | locus YJL154C, strain vps35, hits give low values 1.03 | locus YJL164C, strain tpk1, hits give low values 1.05 | locus YJL166W, strain qcr8, hits give low values 1.02 | locus YJL168C, strain set2, hits give low values 0.99 | locus YJL187C, strain SWE1 (second series), hits give low values 1.02 | locus YJL187C, strain SWE1, hits give low values 1.02 | locus YJR043C, strain POL32, hits give low values 1 | locus YJR066W, strain TOR1, hits give low values 1
